Calls of active or inactive are those of the source.
Assays:
[1] = binders of probe aFSTL3 on microarray, primary screen, stem cell growth factor project, biochemical, small-molecule microarray, fluorescence 635/667 (AID 1064); conditions: higher = more signal;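 note: measures binding of the biotinylated anti-FSTL3 antibody to printed compounds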
[2] = binders from COS7 lysate, DM2A8 probe, primary screen, torsin A project, cell lysate, small-molecule microarray, fluorescence 635/667 (AID 1065); conditions: higher = more signal, COS7 lysate expressing mutant human TOR1A
[3] = binders of probe aFGF2 on microarray, primary screen, stem cell growth factor project, biochemical, small-molecule microarray, fluorescence 635/667 (AID 1067); conditions: higher = more signal;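 note: measures binding of biotinylated aFGF2 protein to printed compounds on slides; z-score merges feature fluorescence and signal-to-noise across triplicate slides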
[4] = binders of probe aFGF10 on microarray, primary screen, stem cell growth factor project, biochemical, small-molecule microarray, fluorescence 635/667 (AID 1071); conditions: higher = more signal;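 note: score merges 667 nm spot intensity and signal to noise from triplicate slides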
[5] = biological target: Neurogenic locus notch homolog protein 2 (Homo sapiens) (UniProt Q04721); test: Notch2 binders on small-molecule microarrays, primary screen, biochemical, small-molecule microarray, 635 nm fluorescence, stem cell growth factors (AID 1073); conditions: Notch2 binding, higher = more signal
[6] = biological target: Pro-neuregulin-1, membrane-bound isoform (Homo sapiens) (UniProt Q02297); test: NRG1 binders on small-molecule microarrays, primary screen, psychiatric disease protein project, biochemical, small-molecule microarray, fluorescence 635/667 (AID 1075); conditions: NRG1 binding, 635 nm fluorescence, higher = more signal;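 note: score combines 667 nm spot fluorescence with signal to noise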
Sequence of Pro-neuregulin-1, membrane-bound isoform (Homo sapiens) (Q02297 whole entry, looked up, the tested form may be a part, canonical isoform): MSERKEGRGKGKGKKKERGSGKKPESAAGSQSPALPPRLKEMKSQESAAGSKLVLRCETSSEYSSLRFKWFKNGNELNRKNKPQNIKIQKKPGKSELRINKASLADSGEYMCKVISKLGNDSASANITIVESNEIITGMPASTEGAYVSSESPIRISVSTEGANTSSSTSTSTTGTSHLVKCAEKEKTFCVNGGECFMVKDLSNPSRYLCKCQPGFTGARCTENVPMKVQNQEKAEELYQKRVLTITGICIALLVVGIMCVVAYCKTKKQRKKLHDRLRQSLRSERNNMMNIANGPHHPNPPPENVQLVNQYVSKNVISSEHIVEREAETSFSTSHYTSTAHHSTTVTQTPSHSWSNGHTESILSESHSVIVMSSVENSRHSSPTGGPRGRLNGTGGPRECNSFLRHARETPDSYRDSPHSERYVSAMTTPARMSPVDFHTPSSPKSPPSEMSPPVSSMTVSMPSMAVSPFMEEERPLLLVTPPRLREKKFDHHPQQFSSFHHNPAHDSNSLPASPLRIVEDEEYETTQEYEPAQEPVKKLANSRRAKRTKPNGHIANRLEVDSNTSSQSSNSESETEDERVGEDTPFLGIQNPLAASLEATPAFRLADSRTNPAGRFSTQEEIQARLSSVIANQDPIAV

[7] = test system: Neuregulin-1 EGF-like domain; test: binders of neuregulin-1 EGF-like domain, primary screen, biochemical, small-molecule microarray, 635 nm fluorescence (AID 1081); conditions: small-molecule microarray binding, higher = more signal;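 note: binding of the protein to compounds printed on small-molecule microarray slides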
[8] = FRG1 promoter luciferase signal modulators, primary screen, FRG1 inhibition for FSHD, cell-based, C2C12 myotubes, firefly/Renilla luciferase, luminescence (AID 1084); conditions: higher = more signal, called active from +8 up or from −8 down
[9] = binders of probe aFST on microarray, primary screen, stem cell growth factor project, biochemical, small-molecule microarray, fluorescence 635/667 (AID 1086); conditions: higher = more signal;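 note: score merges 667 nm fluorescence with signal-to-noise of each printed compound spot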
[10] = binders of probe aHhip on microarray, primary screen, stem cell growth factor project, biochemical, small-molecule microarray, fluorescence 635/667 (AID 1087); conditions: higher = more signal;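 note: score merges spot fluorescence at 667nm with spot signal to noise ratio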
[11] = test system: PRMT1 (protein arginine N-methyltransferase 1); test: PRMT1 binders on small-molecule microarrays, primary screen, biochemical, small-molecule microarray, 635 nm fluorescence (AID 1088); conditions: small-molecule microarray binding, higher = more signal;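 note: binding of Prmt1 protein to compounds spotted on small-molecule microarray slides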
[12] = yeast growth modulation, basal conditions, primary screen, YJM789 clinical isolate, OD600, 24 h (AID 1089);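 note: growth of clinical yeast isolate S. cerevisiae YJM 789 seeded 1000 cells per well; test concentration not given here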; conditions: S. cerevisiae YJM789 growth, higher = more signal, called active from +8 up or from −8 down
[13] = fission yeast growth modulation, primary screen, strain 972, OD600, 24 h, no modulator (AID 1090);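 note: basal condition with compound alone and no growth modifier present; test concentration not given here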; conditions: S. pombe 972 growth, higher = more signal, called active from +8 up or from −8 down
[14] = S. cerevisiae growth modulation with rapamycin, primary screen, strain BY4716, OD600, 96 h (AID 1091); conditions: higher = more signal, called active from +8 up or from −8 down; note: test concentration not given here
[15] = biological target: Torsin-1A-interacting protein 2 (Homo sapiens) (UniProt Q8NFQ8); test: LULL1 binders on small-molecule microarray, primary screen, cell lysate, human LULL1 lysate, 635/667 nm fluorescence (AID 1092); conditions: hLULL1 lysate binding, 635 nm fluorescence, higher = more signal;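 note: probe is lysate of COS7 cells overexpressing human LULL1; score merges per-feature 667 nm fluorescence with signal-to-noise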
Sequence of Torsin-1A-interacting protein 2 (Homo sapiens) (Q8NFQ8 whole entry, looked up): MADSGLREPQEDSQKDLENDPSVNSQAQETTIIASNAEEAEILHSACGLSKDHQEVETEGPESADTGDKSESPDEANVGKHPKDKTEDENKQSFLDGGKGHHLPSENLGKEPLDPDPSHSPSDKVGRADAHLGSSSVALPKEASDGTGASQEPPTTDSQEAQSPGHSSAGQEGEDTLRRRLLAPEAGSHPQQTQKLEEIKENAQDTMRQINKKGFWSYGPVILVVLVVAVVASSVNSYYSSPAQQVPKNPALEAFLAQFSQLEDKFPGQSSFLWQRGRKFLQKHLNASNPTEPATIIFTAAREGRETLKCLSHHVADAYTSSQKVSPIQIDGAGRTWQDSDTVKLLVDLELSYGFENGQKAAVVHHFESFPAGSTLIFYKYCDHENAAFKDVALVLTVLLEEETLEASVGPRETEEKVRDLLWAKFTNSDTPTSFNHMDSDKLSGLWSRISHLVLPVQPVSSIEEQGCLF

[16] = E. coli growth modulation, two-sided OD650, primary screen, E. coli filamentation project, strain DRC41, 24 h (AID 1093); conditions: OD650, 24 h, higher = more signal, called active from +8 up or from −8 down;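 note: MC1000 strain lacking acrAB efflux and sulA so SOS filamentation is blocked; test concentration not given here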
[17] = small-molecule microarray binders of probe aLefty2, primary screen, biochemical, biotinylated probe, 635/667 nm fluorescence (AID 1094); conditions: higher = more signal;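 note: score merges spot fluorescence near 667 nm with spot signal-to-noise ratio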
[18] = test system: Noggin (protein binding on small-molecule microarray); test: Noggin binders on small-molecule microarray, primary screen, biochemical, 635/667 nm fluorescence (AID 1095); conditions: 635 nm fluorescence, higher = more signal;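 note: score merges 667 nm feature fluorescence with signal to noise over triplicate slides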
[19] = biological target: Neurogenic locus notch homolog protein 3 (Homo sapiens) (UniProt Q9UM47); test: NOTCH3 binders on small-molecule microarray, primary screen, biochemical, 635/667 nm fluorescence (AID 1096); conditions: NOTCH3 binding, 635 nm fluorescence, higher = more signal
Sequence of Neurogenic locus notch homolog protein 3 (Homo sapiens) (Q9UM47 whole entry, looked up): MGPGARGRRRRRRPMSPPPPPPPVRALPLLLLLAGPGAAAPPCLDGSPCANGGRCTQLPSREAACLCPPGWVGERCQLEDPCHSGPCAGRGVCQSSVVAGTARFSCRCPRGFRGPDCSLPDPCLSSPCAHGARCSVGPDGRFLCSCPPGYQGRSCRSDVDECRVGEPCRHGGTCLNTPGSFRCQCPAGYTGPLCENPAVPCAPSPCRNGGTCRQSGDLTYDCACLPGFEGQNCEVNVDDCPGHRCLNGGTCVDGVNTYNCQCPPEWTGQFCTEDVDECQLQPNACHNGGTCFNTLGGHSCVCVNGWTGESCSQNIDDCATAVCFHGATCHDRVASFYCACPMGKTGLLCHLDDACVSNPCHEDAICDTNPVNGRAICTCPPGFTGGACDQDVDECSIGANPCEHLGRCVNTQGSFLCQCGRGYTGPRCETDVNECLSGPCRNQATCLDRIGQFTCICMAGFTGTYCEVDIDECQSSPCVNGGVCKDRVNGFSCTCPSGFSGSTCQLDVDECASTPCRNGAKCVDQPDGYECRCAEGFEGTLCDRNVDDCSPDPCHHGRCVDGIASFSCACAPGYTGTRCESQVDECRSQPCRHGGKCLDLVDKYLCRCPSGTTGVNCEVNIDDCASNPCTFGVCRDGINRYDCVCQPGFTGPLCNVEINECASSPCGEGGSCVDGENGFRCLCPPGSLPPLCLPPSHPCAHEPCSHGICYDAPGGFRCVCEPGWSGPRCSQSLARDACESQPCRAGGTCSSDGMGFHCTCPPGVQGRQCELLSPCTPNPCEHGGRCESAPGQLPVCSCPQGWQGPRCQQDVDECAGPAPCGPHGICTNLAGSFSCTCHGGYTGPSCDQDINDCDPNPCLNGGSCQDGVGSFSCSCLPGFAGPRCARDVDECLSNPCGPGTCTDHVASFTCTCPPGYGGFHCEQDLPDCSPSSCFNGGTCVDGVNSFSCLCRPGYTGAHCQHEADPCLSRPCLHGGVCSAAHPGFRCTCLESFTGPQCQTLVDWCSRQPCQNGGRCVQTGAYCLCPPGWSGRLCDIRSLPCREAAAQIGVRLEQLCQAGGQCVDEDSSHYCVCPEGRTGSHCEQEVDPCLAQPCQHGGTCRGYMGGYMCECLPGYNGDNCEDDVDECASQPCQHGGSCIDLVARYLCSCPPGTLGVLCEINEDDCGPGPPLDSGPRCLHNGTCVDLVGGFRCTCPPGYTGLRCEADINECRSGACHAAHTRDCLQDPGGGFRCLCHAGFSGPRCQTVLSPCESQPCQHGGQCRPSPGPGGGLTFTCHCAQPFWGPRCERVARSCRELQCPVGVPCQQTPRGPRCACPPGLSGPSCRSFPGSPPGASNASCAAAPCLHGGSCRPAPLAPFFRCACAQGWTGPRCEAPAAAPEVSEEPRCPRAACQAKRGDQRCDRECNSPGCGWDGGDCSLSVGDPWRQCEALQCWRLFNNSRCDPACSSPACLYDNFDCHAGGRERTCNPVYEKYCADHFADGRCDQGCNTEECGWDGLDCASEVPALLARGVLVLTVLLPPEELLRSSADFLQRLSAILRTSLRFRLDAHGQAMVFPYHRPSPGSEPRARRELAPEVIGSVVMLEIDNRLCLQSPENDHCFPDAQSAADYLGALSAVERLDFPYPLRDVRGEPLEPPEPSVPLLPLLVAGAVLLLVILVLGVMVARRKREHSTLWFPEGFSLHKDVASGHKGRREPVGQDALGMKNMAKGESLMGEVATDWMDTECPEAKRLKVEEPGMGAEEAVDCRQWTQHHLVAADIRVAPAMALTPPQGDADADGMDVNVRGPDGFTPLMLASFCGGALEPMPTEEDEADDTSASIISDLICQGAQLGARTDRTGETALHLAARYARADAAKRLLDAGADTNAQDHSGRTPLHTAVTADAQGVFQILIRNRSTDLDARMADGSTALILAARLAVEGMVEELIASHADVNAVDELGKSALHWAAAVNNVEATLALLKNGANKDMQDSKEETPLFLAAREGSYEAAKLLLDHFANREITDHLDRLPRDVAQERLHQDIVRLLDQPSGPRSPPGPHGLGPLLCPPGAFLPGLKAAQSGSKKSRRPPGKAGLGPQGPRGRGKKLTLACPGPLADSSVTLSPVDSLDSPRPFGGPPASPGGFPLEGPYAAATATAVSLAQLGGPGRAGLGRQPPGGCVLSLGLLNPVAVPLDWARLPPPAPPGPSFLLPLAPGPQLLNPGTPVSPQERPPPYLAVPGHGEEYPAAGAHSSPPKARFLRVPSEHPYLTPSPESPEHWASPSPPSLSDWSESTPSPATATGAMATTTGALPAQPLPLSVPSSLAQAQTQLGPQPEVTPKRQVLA

[20] = small-molecule microarray binders of probe aEGFR, primary screen, biochemical, biotinylated probe, 635/667 nm fluorescence (AID 1097); conditions: higher = more signal;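 note: probe is a biotinylated anti-EGFR antibody binding compounds printed on slides; score combines fluorescence near 667 nm and signal to noise of each spot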

SMILES | composite z-score [1] | composite z-score [2] | composite z-score [3] | composite z-score [4] | composite z-score [5] | composite z-score [6] | composite z-score [7] | z-score [8] | composite z-score [9] | composite z-score [10] | composite z-score [11] | z-score [12] | z-score [13] | z-score [14] | composite z-score [15] | z-score [16] | composite z-score [17] | composite z-score [18] | composite z-score [19] | composite z-score [20]
C=CCC(OC(C)=O)[C@@H]1[C@@H](N(Cc2ccc(-c3ccccc3)cc2)C(=O)c2ccc(-c3ccccc3)cc2)c2cc(OCCCO)ccc2N1C(=O)c1ccc2ccccc2n1 (stereo not given in full) | 0.0997 | 0.185 | -0.0945 | 0.0767 | -0.332 | 0.211 | -0.359 | -0.0161 (inactive) | 0.212 | 0.347 | 0.474 | -0.755 (inactive) | -0.638 (inactive) | -0.0474 (inactive) | 0.183 | 0.853 (inactive) | 0.121 | 0.408 | 0.361 | -0.0494
COc1cc2c(cc1O)C(c1ccc(CN3CCCC3)cc1)N(Cc1cccc(OC(F)(F)F)c1)CC2 (stereo not given) | 0.254 | 0.956 | -0.0568 | 0.0247 | 0.473 | 1.56 | 1.27 | -0.232 (inactive) | 0.155 | -0.0317 | 0.996 | -26.1 (active) | -20.2 (active) | -3.95 (inactive) | 3.04 | -6.17 (inactive) | 0.045 | 0.0433 | 0.499 | 0.213
CN(C)C(=O)[C@]1(Cc2ccccc2CN=[N+]=[N-])N=C(c2ccc(OCCCO)cc2)O[C@@H]1c1ccccc1N=[N+]=[N-] | 0.168 | 0.142 | 0.117 | 0.41 | 1.49 | 1.85 | 1.22 | -1.04 (inactive) | 1.22 | -0.264 | 1.48 | -1.73 (inactive) | 0.498 (inactive) | 12.9 (active) | 3.43 | -0.0046 (inactive) | 0.0369 | 0.317 | 0.618 | 0.0427
O=C(NCC(F)(F)F)[C@@H]1c2ccccc2C(=O)N(CC23CC4CC(CC(C4)C2)C3)[C@H]1c1ccc(CO)cc1 | -0.473 | 0.371 | -0.0549 | 0.353 | 0.958 | 0.553 | 1.21 | -3.95 (inactive) | 0.195 | -0.0776 | 1.54 | -3.48 (inactive) | -1.94 (inactive) | -1.47 (inactive) | 1.81 | 1.37 (inactive) | -0.129 | 1.14 | 1.1 | -0.0902
COc1ccc([Si](C)(C)[C@H]2[C@H](CCO)O[C@@]3(C(=O)N(Cc4ccc(N5CCOC5=O)cc4)c4ccccc43)[C@@H]2C)cc1 | 0.173 | 0.306 | -0.137 | 0.034 | -0.0425 | 1.11 | 0.664 | -4.39 (inactive) | -0.083 | -0.0994 | 1.06 | 3.62 (inactive) | 0.623 (inactive) | 35.9 (active) | 1.27 | 0.816 (inactive) | -0.139 | 0.0178 | 0.287 | -0.315
